# Screens from PubChem.
# The list is not random: actives were taken first. Their share in the collection is about 18%.
# IL1B secr inh: blocks inflammasome-driven IL-1 beta release; THP-1 LPS/ATP IL-1B secretion, AlphaLISA, 16 h; stronger effect = lower value; activity change, % at 57.5 µM; 4.7% of 360,000 active; in the data active = activity change below about -50%; inconclusive = mostly about -30% to -49%
#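 THP-1 cells pretreated 1 hr with compounds (up to 57.5 uM final), then stimulated with LPS (250 ng/mL final) plus ATP (1.25 mM final); secreted IL-1B measured by AlphaLISA after 16 hr, decreased signal indicating inhibition.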
# LDHA inh: LDHA (human) enzyme inhibition; P00338; purified LDHA, NADH/diaphorase-resazurin fluorescence; stronger effect = lower value; activity change, % (values are at about 110 or 230 µM); 0.15% of 480,000 active; AID 1347041; in the data active = activity change below about -30%; inconclusive = mostly about -25% to -30%;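 also: plate controls were DMSO wells for no effect and wells without enzyme for full effect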
#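 Enzyme activity of human lactate dehydrogenase 5 (2 nM; 0.06 mM NADH, 0.2 mM pyruvate, 5 min, RT) is measured via a resazurin/diaphorase fluorescence readout of residual NADH.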
# TDP1 cell CPT: DT40-hTDP1 cell growth loss with CPT. chicken DT40 Tdp1-/-;hTDP1 cells + 20 nM CPT, ATP luminescence, 48 h. Potency, µM (top dose mostly 46.2 µM), for inactives: at the highest dose activity change, negative = growth inhibition, most hits filed as inhibitors. 12% of 420,000 active; also: potency is read from the fitted curve at half-maximal effect; nearly all actives have a fitted effect of over 55% in size
#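 Cell growth measured by CellTiter-Glo luminescence after a minimum 48 h, 37 C compound exposure with 20 nM CPT in Tdp1-knockout DT40 cells stably expressing hTDP1, seeded 400/well; qHTS titration format.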
# Gal4-VP16 FLuc: counter-screen for ROR gamma inhibitors: Gal4-VP16 reporter; 3.5% of 310,000 active; Drosophila S2 Gal4-VP16 UAS-luciferase, luminescence, 20 h; AID 2546; Potency, µM (titrated, usually from 53.6 µM), inactives show top-dose activity, negative = inhibition, most hits filed as inhibitors;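 also: Gal4-VP16 expression switched on by copper sulfate through the metallothionein promoter; potency is read from the fitted curve at half-maximal effect; nearly all actives have a fitted effect of over 50% in size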
# TDP1 cell noCPT: qHTS for Inhibitors of human tyrosyl-DNA phosphodiesterase 1 (TDP1): qHTS in cells in absence of CPT; Potency, µM (titrated, usually from 46.2 µM), for the others: at the top dose activity change, negative = growth inhibition, hits mostly inhibitors; DT40 Tdp1-/- hTDP1 cells, no CPT, ATP luminescence, 48 h; 15% of 420,000 active; also: potency is read from the fitted curve at half-maximal effect; nearly all actives have a fitted effect of over 55% in size
#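 DT40 Tdp1-/-;hTDP1 cells, no CPT (DMSO vehicle only), 400 cells/well; compounds pin-transferred; ≥48 hr, 37 °C; CellTiter-Glo 30 min RT dark, luminescence read.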
# RORgamma inh: blocks mouse ROR gamma transcriptional activity. P51450. Drosophila S2 Gal4-RORgamma UAS-luciferase reporter, 20 h. Potency, µM (series often up to 53.6 µM), inactives show at the highest dose activity change, negative = inhibition, hits mostly inhibitors. 5.4% of 310,000 active; also: potency is read from the fitted curve at half-maximal effect; nearly all actives have a fitted effect of over 60% in size
# Target sequence (P51450 whole entry, looked up, the tested form may be a part): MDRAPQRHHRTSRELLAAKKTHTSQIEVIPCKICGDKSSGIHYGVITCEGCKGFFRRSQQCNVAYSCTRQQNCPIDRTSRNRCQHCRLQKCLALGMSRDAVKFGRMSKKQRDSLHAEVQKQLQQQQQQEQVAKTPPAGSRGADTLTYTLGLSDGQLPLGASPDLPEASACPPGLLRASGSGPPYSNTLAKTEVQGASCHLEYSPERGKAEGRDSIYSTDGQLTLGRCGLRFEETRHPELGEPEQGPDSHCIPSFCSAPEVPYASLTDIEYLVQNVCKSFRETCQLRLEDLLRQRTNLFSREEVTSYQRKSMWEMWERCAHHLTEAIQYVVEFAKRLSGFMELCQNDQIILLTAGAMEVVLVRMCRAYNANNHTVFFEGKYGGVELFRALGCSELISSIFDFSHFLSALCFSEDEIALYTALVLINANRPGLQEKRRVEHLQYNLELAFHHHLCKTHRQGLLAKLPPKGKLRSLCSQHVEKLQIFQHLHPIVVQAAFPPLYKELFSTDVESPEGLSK
#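 Using a luciferase readout, inhibitors were identified by reduced reporter activity in Drosophila cells coexpressing a copper-inducible Gal4–ROR gamma fusion and UAS-driven Photinus luciferase, incubated 20 hr after 700 uM copper sulfate.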
# * = called active by the depositor; ? = inconclusive; / = no result given; [ ] = dose if it differs, or a comment. Unless noted, calls follow the shape of the dose curve; as a rule, active = well fitted curve in the direction sought with a large enough effect; inconclusive = small, poorly fitted or top-dose-only effect, or another doubt; inactive = no such curve, though single readings can be large; an effect the other way counts as inactive or inconclusive. Unless noted, % is scaled to controls: 0 for no effect and ±100 for the full control effect.
SMILES,IL1B secr inh,LDHA inh,TDP1 cell CPT,Gal4-VP16 FLuc,TDP1 cell noCPT,RORgamma inh
COc1cc(/C=C2\CCc3ccccc3C2=O)cc(OC)c1OC,-101.2*,-1.2,18.4µM*,?,16.4µM*,21.1%
Clc1cccc(-n2ncc3c(NC4CCCCCC4)ncnc32)c1,/,2.6,20.6µM*,/,?,/
Nc1ccc(Oc2ccc3nc(-c4ccccc4)c(-c4ccc([N+](=O)[O-])cc4)nc3c2)cc1,-0.2,-1.4,16.4µM*,-6.1%,?,6.0%
COC(=O)c1cnc(Nc2nc(C(N)Cc3ccc(Cl)cc3)cs2)nc1C(F)(F)F (stereo not drawn),-21.4,-17.7,?,/,23.1µM*,/
COc1ccc(Cc2nnc(C(=O)NCCCN3CCN(c4ccccc4F)CC3)o2)cc1OC,/,-1.7,?,/,?,/
COC(=O)Cc1ccc(NC(=S)N2CCN(c3ccc(OC)cc3)CC2)cc1,0.6,-3.1,-19.1%,-6.6%,?,0.1%
Cc1c(-c2ccccc2)oc2c(C(=O)NC3CCN(C(C)C)CC3)cccc2c1=O,/,-1.6,/,/,/,/
Cc1ccc2nc(NC(=O)C3CCCN(S(=O)(=O)c4cccnc4)C3)sc2c1 (stereo not drawn),-12.4,-12.4,23.1µM*,-9.5%,16.4µM*,?
CN(C)CCCn1c(=S)[nH]c2sc3c(c2c1=O)CCCC3,?,3.0,-14.6%,?,-18.7%,14.1µM*
COc1ccc(-c2nnc(SCc3nc(-c4ccco4)no3)n2CCc2ccccc2)cc1,/,4.2,/,/,/,/
CCc1ccc(CCC(=O)N2CCC(C(=O)Nc3cc(C)ccn3)CC2)cc1,/,-7.7,/,/,/,/
CCC1(c2ccccc2)NC(=O)N(NC(=O)c2nn(C)c(=O)c3ccccc23)C1=O (stereo not drawn),/,0.6,/,/,/,/
CC(=O)c1cccc(OCc2cccc(C(N)=O)c2)c1,/,3.3,/,/,/,/
Cc1ccccc1Cn1c(=N)n(CC(O)c2ccco2)c2ccccc21 (stereo not drawn),-77.1*,-1.9,18.4µM*,-6.4%,14.6µM*,1.5%
O=C1/C(=C/c2ccc3ccccc3c2)COc2ccccc21,/,10.0,/,/,/,/
CSCC[C@H](Nc1ncnc2sc3c(c12)CCCC3)C(=O)O,/,2.2,/,/,/,/
CCCCN(CC)C(=O)c1nn(C)c2c1CSc1ccccc1-2,/,-0.5,?,/,23.1µM*,/
Fc1ccc(CSc2ccc3nnc(-c4ccccn4)n3n2)cc1,-14.1,-11.9,-14.4%,-4.6%,?,-10.2%
Cc1ccc(NC(=O)c2nc[nH]c2C(=O)N(C)CCO)cc1,-18.4,-11.1,1.4%,/,-13.5%,/
O=C(CCc1ncc(-c2ccc(F)cc2)o1)N1CCN(S(=O)(=O)c2ccc(F)cc2)CC1,/,7.1,/,/,/,/
CCOc1cc2[nH]c(=S)n(Cc3ccc(C)o3)c(=O)c2cc1OCC,5.7,-14.5,29.1µM*,11.2µM*,-29.6%,7.08µM*
CC1CN(S(=O)(=O)c2cc(C(=O)N3CCCCC3C)ccc2Cl)CC(C)O1 (stereo not drawn),37.2,-1.7,-78.3%,/,1.84µM*,/
O=[N+]([O-])c1ccc(Sc2cccc[n+]2[O-])c2nonc12,-98.0*,54.3,0.0058µM*,1µM*,0.0206µM*,1µM*
Cc1ccc(-n2cccc2/C=C(/C#N)c2ccc(F)cc2)cc1,/,4.1,/,/,/,/
COC(=O)[C@@]1(Cc2ccccc2)[C@H]2C(=O)N(C)C(=O)[C@H]2[C@H]2CN=C(SCc3ccccc3)N21,3.7,-1.9,14.6µM*,/,?,/
SMILES,IL1B secr inh,LDHA inh,TDP1 cell CPT,Gal4-VP16 FLuc,TDP1 cell noCPT,RORgamma inh
Cc1ccccc1OCCn1cc(C=O)c2ccccc21,-52.7*,-9.0,?,?,-37.4%,?
CCc1cccc(CC)c1NC(=O)CN1C2CCCC1CC(NC(=O)Nc1cccc(OC)c1)C2 (stereo not drawn),?,-9.6,18.4µM*,7.1%,?,22.5%
COc1ccc(NC(=O)CC(c2ccc(F)cc2)c2ccc(OC(C)C)cc2)cc1 (stereo not drawn),8.9,-9.1,?,-8.8%,20.6µM*,39.8%
O=C(NC(=S)Nc1ccccc1O)c1ccccc1Cl,-10.8,-4.1,-14.6%,?,-29.9%,7.08µM*
FC(F)(F)c1ccccc1-c1ccc2ncnc(NCc3cccnc3)c2c1,/,/,2.06µM*,?,7.31µM*,?
CCOC(=O)c1nc(N/N=C/c2ccccc2)sc1Br,?,-8.3,6.6%,?,?,17.8µM*
O=C(c1sccc1Cl)N1CCN(Cc2ccc3c(c2)OCO3)CC1,-80.9*,3.5,3.3%,1.9%,?,-0.2%
COc1ccc(S(=O)(=O)N2CCN(C(=O)NC3CC3)CC2)cc1,/,-1.9,/,/,/,/
CN(CC(=O)Nc1cccc(S(=O)(=O)N2CCCC2)c1)CC(=O)Nc1ccc(F)c(F)c1F,13.6,1.6,?,/,?,/
S=C(N/N=C/C1CC=CCC1)NC1CCCCC1 (stereo not drawn),/,-1.2,/,/,/,/
CCOc1ccccc1NS(=O)(=O)c1c(-c2ccc(C)cc2)csc1C(=O)OC,/,1.1,?,/,16.4µM*,/
CCn1c(=O)c2c3c(sc2n2cnnc12)CCC3,4.4,-4.8,-26.2%,3.5%,-19.2%,0.1%
Cc1cccc(CN2C(=O)c3ccccc3Sc3ccc(C(=O)NCCN4CCOCC4)cc32)c1,-67.8*,-5.9,-0.5%,3.5%,?,23.1%
O=C(Nc1nnc(-c2ccc3c(c2)CCCC3)o1)c1ccc(Cl)cc1Cl,0.0,5.8,13µM*,1.58µM*,?,1.58µM*
COCCCNC(=O)COc1ccc2oc3c(c2c1)CCCC3,-4.4,0.1,?,-5.0%,?,8.2%
COc1ccccc1CNc1nc2cc(-c3ccc(OC)c(OC)c3)sc2c(=O)n1C,-19.4,-1.6,23.1µM*,/,16.4µM*,/
COc1ccc(CNC(=O)N2CCN(S(=O)(=O)c3c(Cl)cccc3Cl)CC2)cn1,/,4.3,/,/,/,/
CCOc1ccc(NS(=O)(=O)c2ccc(OCC)c3ncccc23)cc1,29.4,-3.6,11.2µM*,?,10µM*,?
N#Cc1ccc(OCC(O)CN2CCN(C(c3ccccc3)c3ccccc3)CC2)cc1 (stereo not drawn),-19.8,-1.7,?,-5.3%,18.4µM*,-26.4%
Nc1nc(=S)c2ncn(C3CCCCC3)c2[nH]1,-4.0,-2.4,-10.6%,/,-8.0%,/
Nc1cccc(Nc2nc(OC(C(F)(F)F)C(F)(F)F)nc(OC(C(F)(F)F)C(F)(F)F)n2)c1,-89.3*,-1.3,20.6µM*,-24.5%,23.1µM*,?
COc1ccc(S(=O)(=O)N2CCOCC2)cc1C(=O)Nc1ccc(N2CCCCCC2)cc1,0.0,2.3,18.4µM*,/,18.4µM*,/
N#Cc1ccc(C(=O)Nc2ccc(Cl)c(C(F)(F)F)c2)cc1,/,3.3,/,/,/,/
